Records with an inconclusive call do not appear. Activity calls are given as the source filed them. How the source made its calls, unless noted: active means hit-call score of the fitted dose curve at least 0.9, where 1 is the maximum; inactive means score below 0.9.

Assay [1] is described as follows: CCTE_Harrill_HTTr_Apoptosis_MCF7: CCTE's 6-hour Apoptosis Assessment for the High-Throughput Transcriptomics (HTTr) Platform, in MCF-7 cells cultured in DMEM + 10% fetal bovine serum, Harrill Lab (AID 2284011). The essentials: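 High-content imaging of CellEvent Caspase 3/7 Green signal follows a six-hour exposure, with eight concentrations per chemical. MCF-7 cells grown in DMEM plus 10% fetal bovine serum; activity fitted in both directions against DMSO.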

Assay [2] can be described thus: CCTE_Harrill_HTTr_CellCount_MCF7: CCTE's Cell Proliferation Assessment for the High-Throughput Transcriptomics (HTTr) Platform, Harrill Lab (AID 2284012; active means hit-call score of the fitted dose curve at least 0.9, where 1 is the maximum;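 further: count of Hoechst-stained nuclei per well by high-content imaging in MCF-7 cells; cells exposed to compound for six hours; intended direction is loss of nuclei count meaning fewer cells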). The essentials: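 Nuclei counting (Hoechst, high content imaging) in MCF-7 after a 6 h treatment at eight concentrations. Activity fitted bidirectionally, DMSO as negative control.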
Assay [3] deals with Estrogen receptor (Homo sapiens) (UniProt P03372). Put plainly: CCTE_Deisenroth_AIME_96WELL_LUC_Active: CCTE's 96-well Estrogen Receptor Transactivation Assay with AIME metabolic competence (ERTA luciferase; metabolism positive), Deisenroth Lab (AID 2284023; active means hit-call score of the fitted dose curve at least 0.9, where 1 is the maximum). The gist of the method: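 Chemicals pre-incubated 2 h with alginate-immobilized phenobarbital/beta-naphthoflavone-induced male Sprague Dawley rat liver S9, then medium transferred to VM7Luc4E2 cells for 24 h luciferase read-out. 10-point series 0.002 - 200 uM; fitted relative to 17beta-estradiol.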
Chain of Estrogen receptor (Homo sapiens) (P03372 whole entry, looked up): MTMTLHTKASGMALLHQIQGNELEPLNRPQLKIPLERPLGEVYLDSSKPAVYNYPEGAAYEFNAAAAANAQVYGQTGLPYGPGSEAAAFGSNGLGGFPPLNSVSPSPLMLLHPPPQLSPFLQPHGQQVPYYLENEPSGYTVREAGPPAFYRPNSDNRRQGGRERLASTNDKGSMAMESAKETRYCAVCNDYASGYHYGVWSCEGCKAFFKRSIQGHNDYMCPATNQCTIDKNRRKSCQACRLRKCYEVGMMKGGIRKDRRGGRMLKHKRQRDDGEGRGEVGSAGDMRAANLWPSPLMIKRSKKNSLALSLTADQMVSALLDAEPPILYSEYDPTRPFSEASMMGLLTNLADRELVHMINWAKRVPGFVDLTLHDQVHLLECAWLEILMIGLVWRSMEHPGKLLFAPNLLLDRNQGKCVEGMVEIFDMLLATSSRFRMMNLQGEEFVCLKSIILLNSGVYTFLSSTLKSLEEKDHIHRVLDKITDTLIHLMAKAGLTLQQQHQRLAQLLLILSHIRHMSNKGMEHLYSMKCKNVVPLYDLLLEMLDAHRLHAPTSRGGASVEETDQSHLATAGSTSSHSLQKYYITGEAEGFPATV

Assay [4] has the same target. The assay is described as follows: CCTE_Deisenroth_AIME_96WELL_LUC_Inactive: CCTE's 96-well Estrogen Receptor Transactivation Assay without AIME metabolic competence (ERTA luciferase; metabolism negative), Deisenroth Lab (AID 2284025; active means hit-call score of the fitted dose curve at least 0.9, where 1 is the maximum). The essentials:
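VM7Luc4E2 breast cells, luciferase read 24 h after dosing with medium pre-incubated 2 h on alginate-water lids (metabolism negative). 10-point series 0.002–200 uM, single technical replicate, n≥4; fit relative to 17beta-estradiol.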

A short description of assay [5]: CCTE_Deisenroth_AIME_96WELL_CTox_Active: Cytotoxicity Assessment (CTOX) in CCTE's 96-well Estrogen Receptor Transactivation Assay with AIME metabolic competence (metabolism positive), Deisenroth Lab (AID 2284028; active means hit-call score of the fitted dose curve at least 0.9, where 1 is the maximum). The essentials: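 Chemicals (0.002–200 uM) were first incubated 2 h with alginate-immobilized phenobarbital/beta-naphthoflavone-induced male rat liver S9; conditioned medium then went onto VM7Luc4E2 cells for 24 h, with viability read by protease-substrate fluorescence, fitted bidirectionally.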

Assay [6] has as its target Estrogen receptor (Homo sapiens) (UniProt P03372). The assay is described as follows: CCTE_Deisenroth_AIME_384WELL_LUC_Active: CCTE's 384-well Estrogen Receptor Transactivation Assay with AIME metabolic competence (ERTA luciferase; metabolism positive), Deisenroth Lab (AID 2284030; active means hit-call score of the fitted dose curve at least 0.9, where 1 is the maximum). The gist of the method:
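VM7Luc4E2 breast cells were given, for 24 hours, medium pre-incubated for 2 hours with parent chemical (0.002-200 uM, 10 concentrations) and alginate-encapsulated phenobarbital/beta-naphthoflavone-induced rat hepatic S9. Luciferase gain of signal was fitted against 17beta-estradiol; n=4 or more.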

Assay [7] in a line: CCTE_Shafer_MEA_acute_burst_number: CCTE's Neural Acute Assay for Single-Electrode Bursts, Shafer Lab (AID 2284013). The essentials: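 Rat cortical cultures, DIV 13/15; 40 min baseline, then 40 min with compound 0.03-40 uM, 37 C. Spikes: 300-5000 Hz band-pass, threshold 8x rms noise. Readout = % change in single-electrode bursts vs baseline, loss-of-signal fit.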
Assay [8] is described as follows: CCTE_Shafer_MEA_acute_burst_duration_mean: CCTE's Neural Acute Assay for Mean Burst Duration, Shafer Lab (AID 2284014).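 Further: hits are decreases in mean burst duration relative to DMSO controls.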 The essentials:
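Primary rat cortical neurons on 16-electrode MEA wells, treated on DIV 13 or 15 with compound (0.03-40 uM; ≥3 wells each). 40-min baseline and 40-min exposure recordings at 37 C; percent change in mean burst duration per well versus DMSO.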

Assay [9] in a line: CCTE_Shafer_MEA_acute_per_burst_spike_number_mean: CCTE's Neural Acute Assay for Average Number of Spikes Per Burst, Shafer Lab (AID 2284015).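 Further: hits are decreases in mean spikes per burst versus baseline.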 The essentials: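 Percent change in mean spikes per single-electrode burst is compared between a 40 min baseline and a 40 min recording with compound (0.03-40 uM). Cultures were rat cortical neurons on MEA plates at DIV 13 or 15, recorded at 37 C, with DMSO as the negative control.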

The nature of assay [10]: CCTE_Shafer_MEA_acute_interburst_interval_mean: CCTE's Neural Acute Assay for Mean Interburst Interval, Shafer Lab (AID 2284016).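 Further: percent change of mean interburst interval versus each well's own pre-dose baseline; curves fitted for decrease in interburst interval relative to DMSO.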 The gist of the method: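 Percent change in mean single-electrode interburst interval was calculated per well from 40 min recordings before and after compound (0.03-40 uM). Recordings were made at 37 C on rat cortical cultures at DIV 13 or 15, with spikes detected at 8x rms threshold.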

Assay [11] can be described thus: CCTE_Shafer_MEA_acute_burst_percentage_mean: CCTE's Neural Acute Assay for Percentage of Spikes in a Burst, Shafer Lab (AID 2284017). The essentials: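 Well-level mean burst percentage from a 40-min recording after compound (0.03-40 uM) expressed as percent change from a 40-min baseline at 37C. Cultures: primary rat cortical neurons on MEA, dosed on DIV 13 or 15; fitted downward relative to DMSO.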

The nature of assay [12]: CCTE_Shafer_MEA_acute_burst_percentage_std: CCTE's Neural Acute Assay for Standard Deviation of Burst Percentage, Shafer Lab (AID 2284018).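 Further: fitted in the negative direction so actives lower burst percentage SD.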 The gist of the method:
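Primary rat cortical neurons on 16-electrode MEA wells were recorded 40 min at baseline (DIV 13 or 15), then 40 min after compound (0.03-40 uM), at 37 C. Well value is SD across electrodes of spikes-in-bursts/total spikes; endpoint is percent change, DMSO-referenced.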

The nature of assay [13]: CCTE_Shafer_MEA_acute_per_network_burst_spike_number_mean: CCTE's Neural Acute Assay for Average Number of Spikes in a Network Burst, Shafer Lab (AID 2284019). The essentials:
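Primary rat cortical neurons on 16-electrode MEA wells, DIV 13 or 15, 37 C; 40-min baseline then 40-min recording with compound (0.03-40 uM). Spikes per network burst (total spikes/number of bursts) expressed as percent change from baseline, DMSO reference.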

A short description of assay [14]: CCTE_Shafer_MEA_acute_per_network_burst_spike_number_std: CCTE's Neural Acute Assay for Standard Deviation of Number of Spikes in a Network Burst, Shafer Lab (AID 2284020).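 Further: fitted for decrease in spike-number SD versus DMSO so actives lower it.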 The gist of the method:
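Primary rat cortical neurons on 48-well MEAs (16 electrodes/well) recorded at DIV 13 or 15: 40-min baseline, then 40 min with compound (0.03-40 uM), 37 C. Value is percent change in SD of spikes per network burst, relative to DMSO.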

A short description of assay [15]: CCTE_Shafer_MEA_acute_per_network_burst_electrodes_number_mean: CCTE's Neural Acute Assay for Mean Number of Electrodes in a Network Burst, Shafer Lab (AID 2284021).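 Further: curves fitted for decreases only so hits reduce electrodes per burst.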 The essentials: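 Percent change from baseline was computed as mean electrode count per network burst, comparing 40 min recordings before and during compound (0.03-40 uM) exposure. Cultures were rat cortical neurons at DIV 13 or 15, recorded on MEAs at 37 C with an adaptive 8x rms threshold.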

Assay [16] is described as follows: CCTE_Shafer_MEA_acute_network_burst_percentage: CCTE's Neural Acute Assay for Percentage of Network Bursts, Shafer Lab (AID 2284022).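 Further: curves fitted for loss so actives lower network burst percentage.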 The gist of the method: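 Network burst percentage (spikes in network bursts divided by total spikes) recorded at 37 C over 40 min baseline and 40 min after compound, 0.03-40 uM, in rat cortical cultures at DIV 13 or 15. Analysed as percent change from baseline versus DMSO.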

Assay [17] in a line: CCTE_Shafer_MEA_acute_cross_correlation_area: CCTE's Neural Acute Assay for Area of Cross Correlation, Shafer Lab (AID 2284024).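 Further: area under pooled inter-electrode spike cross-correlation near zero lag as percent change from own baseline; curves fitted for loss of cross-correlation area so actives lower synchrony.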 The gist of the method:
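Percent change in well-wide cross-correlation area (window around zero lag) between 40 min baseline and 40 min post-compound recordings, 37 C; rat cortical cultures on MEA at DIV 13 or 15, dosed 0.03-40 uM, wells needing >/= 10 active electrodes.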

A short description of assay [18]: CCTE_Shafer_MEA_acute_synchrony_index: CCTE's Neural Acute Assay for Synchrony, Shafer Lab (AID 2284027).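 Further: network synchrony index of spontaneous spiking in primary rat cortical neurons on MEAs; fitted for loss of signal so actives lower synchrony relative to DMSO.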 The essentials: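 Spontaneous firing of mature rat cortical networks is captured extracellularly on microelectrode arrays at 37 C, with wells needing ≥10 active electrodes. Each compound (0.03-40 uM) is judged by the change in synchrony index from baseline over 40 min.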

On to `Cc1cc(C)c(C)cc1C`, for which, in assay [1], the outcome was inactive.
`c1c[nH]cn1`: the result in assay [1] and in [2] was inactive.
On to `NC(=O)N=NC(N)=O`, for which the outcome in [1] was inactive.
Consider `CC/C=C\C/C=C\C/C=C\CCCCCCCC(=O)O`, for which the result in assay [1] and in assay [2] was inactive.
On to `COc1ccc(-c2coc3cc(O)ccc3c2=O)cc1`, for which the outcome in assay [1] and in [5] was inactive. In addition, the AC50 in assay [3] was 6.69 µM (active); in assay [4] it was 5.41 µM (active).
With `CC(=O)[C@@]1(O)CC[C@H]2[C@@H]3C[C@H](C)C4=CC(=O)C=C[C@]4(C)[C@@]3(F)[C@@H](O)C[C@@]21C`, the result in [1] and in assay [2] was inactive.
`CC(C)(Oc1ccc(C2CC2(Cl)Cl)cc1)C(=O)O` (stereo unspecified): the result in assay [1] was inactive.
Still for that read-out and setting: to `NC(=O)c1ccccc1O` belongs “inactive”.
Regarding `O=c1cc(-c2ccccc2)oc2ccccc12`, in [1], the result was inactive. Moreover, the AC50 in assay [6] was 45.6 µM (active).
As for `CCOC(=O)c1ccccc1C(=C1C=C(Br)C(=O)C(Br)=C1)c1cc(Br)c(O)c(Br)c1`, the result in assay [1], in [7], in [8], in assay [9], in assay [10] and in assay [11] was inactive. Also, the molecule was classed as inactive in [12], in [13], in [14], in assay [15], in assay [16] and in assay [17]. In addition, in assay [18], the outcome was inactive.
For the molecule `CCC(=O)Oc1ccc(/C(CC)=C(\CC)c2ccc(OC(=O)CC)cc2)cc1`, the result in assay [1] and in [2] was inactive.
Consider `C#CC1(O)CC[C@H]2[C@@H]3CCC4=CCCC[C@@H]4[C@H]3CC[C@@]21C` (stereo partly specified), for which, in [1], the outcome was inactive.
`CC(=O)Nc1nnc(S(N)(=O)=O)s1`: the result in assay [1] and in assay [2] was inactive.
`CCN(Cc1cccc(S(=O)(=O)O)c1)c1ccc(C(=C2C=CC(=[N+](CC)Cc3cccc(S(=O)(=O)[O-])c3)C=C2)c2ccccc2)cc1`: the result in assay [1] and in assay [2] was inactive.
On to `Cc1cc(=O)n(-c2ccccc2)n1C`, for which the outcome in assay [1] was inactive.
Turning to `C=CC(=O)NC(C)(C)CS(=O)(=O)O`, the outcome in assay [1] and in assay [6] was inactive.
Consider `Oc1ccc(Cl)cc1Cc1cc(Cl)ccc1O`, for which the result in assay [1] was inactive.
Same read-out and setting: under `O=c1c2ccccc2oc2ccccc12` stands “inactive”.

The record behind these values is PubChem BioAssay (EPA / NIEHS).
